# PubChem BioAssay (NCATS)
# Inconclusive results are not listed. Where a call stands in place of a potency, no number is given. The source made the active and inactive calls. Calls come from the whole dose curve; as a rule, active = well fitted curve in the direction sought with a large enough effect; inconclusive = small, poorly fitted or top-dose-only effect, or another doubt; inactive = no such curve, though single readings can be large; an effect the other way counts as inactive or inconclusive.
# Columns and labels:
# [1] = qHTS for Inhibitors of Ubiquitin-specific Protease USP2a Using CHOP2 as the Reporter: K633 Counterscreen (AID 652168); note: series mostly up to about 57 µM
# In short: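 Cell-free interference counterscreen without USP2a: compounds pinned into enzyme-free buffer (20 mM Tris pH 8, 2 mM beta-mercaptoethanol, 0.05% Chaps), then DiUb K48-4IQF substrate added (100 nM stock); fluorescence read kinetically, Ex 525/Em 598.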
# [2] = biological target: Ubiquitin carboxyl-terminal hydrolase 2 (Homo sapiens) (UniProt O75604); experiment: qHTS for Inhibitors of Ubiquitin-specific Protease USP2a Using CHOP2 as the Reporter: K484 Substrate (AID 652173);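 note: cleavage of internally quenched K48 di-ubiquitin substrate measured as rising fluorescence over time; nearly all actives have a fitted effect of over 70% in size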; note: potency is the fitted concentration of half-maximal effect
# In short: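 USP2 (dispensed at 5 nM) was pinned with compounds, then DiUb K48 internally quenched fluorescent substrate (dispensed at 100 nM) was added. The buffer was 20 mM Tris pH 8, 2 mM beta-mercaptoethanol and 0.05% CHAPS. Cleavage was read kinetically as rising fluorescence, Ex 525/Em 598.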
# [3] = qHTS for Inhibitors of Ubiquitin-specific Protease USP2a Using CHOP2 as the Reporter: Cytotox Assay (AID 652170); note: nearly all actives have a fitted effect of over 70% in size; note: potency is the fitted concentration of half-maximal effect
# In short: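 HCT116 human colon cancer cells, 600 per well in DMEM with 10% FBS, exposed to compounds for 72 hr at 37 deg C. ATP measured by CellTiter-Glo luminescence, normalized to DMSO cells and no-cell background.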
# Ubiquitin carboxyl-terminal hydrolase 2 (Homo sapiens), sequence (O75604 whole entry, looked up): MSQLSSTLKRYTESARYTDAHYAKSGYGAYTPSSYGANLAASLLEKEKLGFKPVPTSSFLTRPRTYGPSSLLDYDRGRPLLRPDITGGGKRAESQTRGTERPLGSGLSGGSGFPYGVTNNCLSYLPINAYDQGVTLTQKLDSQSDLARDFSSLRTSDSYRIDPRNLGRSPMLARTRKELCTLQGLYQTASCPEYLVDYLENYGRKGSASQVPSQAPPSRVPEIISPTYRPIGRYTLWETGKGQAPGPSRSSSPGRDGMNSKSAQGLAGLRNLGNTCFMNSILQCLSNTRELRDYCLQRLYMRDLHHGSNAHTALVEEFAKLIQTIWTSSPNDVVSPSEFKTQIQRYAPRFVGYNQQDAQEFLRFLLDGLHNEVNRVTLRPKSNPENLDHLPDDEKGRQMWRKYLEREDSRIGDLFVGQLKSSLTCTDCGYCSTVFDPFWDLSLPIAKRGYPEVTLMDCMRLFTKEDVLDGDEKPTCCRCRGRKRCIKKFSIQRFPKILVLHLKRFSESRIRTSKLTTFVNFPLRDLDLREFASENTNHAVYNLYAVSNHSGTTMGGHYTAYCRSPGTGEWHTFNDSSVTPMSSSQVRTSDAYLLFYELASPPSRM
SMILES,outcome [1],Potency [2],Potency [3]
CCCOC1CCC(C(=O)Nc2ccc([S+](=O)([O-])Nc3nccs3)cc2)CC1 (centres undefined),inactive,inactive,
Cc1ccc(-c2cc(C(=O)Nc3ccc(C(N)=O)cc3)c3ccccc3n2)cc1C,inactive,21.7 µM (active),
CCCc1ccc(-c2csc(NC(=O)c3ccncc3NS(=O)(=O)c3ccc(C)cc3)n2)cc1,inactive,1.53 µM (active),
Cc1ccc(-c2cc(C(=O)Nc3ccc4ccccc4c3)c3ccccc3n2)cc1C,,,inactive
Cc1ccc(S(=O)(=O)Nc2cnccc2C(=O)Nc2nc(-c3ccccc3Cl)cs2)cc1,inactive,1.72 µM (active),
COCOC1CCC(C(=O)Nc2ccc([S+](=O)([O-])Nc3nccs3)cc2)CC1 (centres undefined),inactive,inactive,
Cc1cc(S(=O)(=O)Nc2cnccc2C(=O)Nc2nc(-c3ccccc3)cs2)c(C)o1,inactive,3.43 µM (active),23.5 µM (active)
CCCCC1CCC(C(=O)Nc2ccc(S(=O)(=O)Nc3cc(C)on3)cc2)CC1 (centres undefined),,,inactive
Cc1ccc(-c2cc(C(=O)Nc3ccc(S(=O)(=O)O)cc3)c3ccccc3n2)cc1C,inactive,13.7 µM (active),
Cc1ccc(S(=O)(=O)Nc2cnccc2C(=O)Nc2nc(-c3cc(Br)cs3)cs2)cc1,inactive,2.17 µM (active),
O=C(C[C@H]1CC[C@@H](C(=O)Nc2ccc(S(=O)(=O)Nc3nccs3)cc2)C1)c1ccccc1,,,inactive
CCC(=O)OC1CCC(C(=O)Nc2ccc([S+](=O)([O-])Nc3nccs3)cc2)CC1 (centres undefined),inactive,inactive,
O=C(Nc1ccc(S(=O)(=O)Nc2nccs2)cc1)c1ccc(-c2ccccc2)cc1,inactive,24.3 µM (active),
O=C(Nc1nc(-c2ccccc2)cs1)c1ccncc1NS(=O)(=O)c1ccc2ccccc2c1,inactive,1.37 µM (active),
Cc1ccc(S(=O)(=O)Nc2ncccc2C(=O)Nc2nc(-c3ccccc3)cs2)cc1,inactive,3.43 µM (active),
Cc1ccc(S(=O)(=O)Nc2cnccc2C(=O)Nc2nc(-c3ccc(C)c(C)c3)cs2)cc1,inactive,2.73 µM (active),
Cc1ccc(-c2cc(C(=O)Nc3ccc(S(=O)(=O)Nc4ccncc4)cc3)c3ccccc3n2)cc1C,,,inactive

SMILES,outcome [1],Potency [2],Potency [3]
COc1ccc(-c2csc(NC(=O)c3ccncc3NS(=O)(=O)c3ccc(C)cc3)n2)cc1,inactive,2.17 µM (active),
Cc1ccc(S(=O)(=O)Nc2cnccc2C(=O)Nc2nc(-c3cccc(Cl)c3)cs2)cc1,inactive,2.17 µM (active),23.5 µM (active)
N#Cc1cnc(NS(=O)(=O)c2ccc(NC(=O)Cc3ccc(F)c(Cl)c3)cc2)s1,inactive,15.3 µM (active),
Cc1ccccc1S(=O)(=O)Nc1cnccc1C(=O)Nc1nc(-c2ccccc2)cs1,inactive,2.43 µM (active),
O=C(Nc1ccc(S(=O)(=O)Nc2ncc(-c3ccccc3)s2)cc1)c1ccc2ccccc2c1,inactive,3.06 µM (active),
O=C(Nc1nc(-c2ccccc2)cs1)c1ccncc1NS(=O)(=O)c1ccc(F)c(F)c1,inactive,2.17 µM (active),
O=C(Nc1nc(-c2ccccc2)cs1)c1ccncc1NS(=O)(=O)c1ccccc1F,inactive,2.43 µM (active),
Cc1ccc(S(=O)(=O)Nc2cnccc2C(=O)Nc2nc(-c3cc4ccccc4o3)cs2)cc1,inactive,1.93 µM (active),
N#Cc1cnc(N[S+](=O)([O-])c2ccc(Nc3nc(-c4ccccc4)cs3)cc2)s1,inactive,inactive,inactive
Cc1ccc(NC(=O)c2cc(-c3ccc(C)c(C)c3)nc3ccccc23)cc1,,,inactive
O=C(Nc1nc(-c2ccccc2)cs1)c1ccncc1NS(=O)(=O)c1ccc(F)cc1F,inactive,3.06 µM (active),inactive
CCN(CC)C(=O)C1CCC(C(=O)Nc2ccc([S+](=O)([O-])Nc3nccs3)cc2)CC1 (centres undefined),inactive,inactive,
Cc1ccc(S(=O)(=O)Nc2ccc(OC(F)(F)F)cc2C(=O)Nc2nc(-c3ccccc3)cs2)cc1,,,5.9 µM (active)
COC(=O)C1=CC[C@H](c2ccc(C)cc2)N(S(=O)(=O)c2ccc(C)cc2)[C@@H]1c1ccc(C(C)(C)C)cc1,,,inactive
Cc1ccc(S(=O)(=O)Nc2cc(Cl)c(Cl)cc2C(=O)Nc2nc(-c3ccccc3)cs2)cc1,inactive,1.37 µM (active),5.26 µM (active)
O=C(Nc1nc(-c2ccc(F)cc2)cs1)c1ccncc1NS(=O)(=O)c1ccc(F)cc1,inactive,4.85 µM (active),
